# The supplement of paper PMC6555819
# Experiments:
# Assay in all cases: PBM binding z-score (relative to random genomic background probes); higher = stronger binding; sequences stand for … in GC…GCGATTGACAGCGTAGAATGAAGG
# [1] = tested on: RARb homodimer (NR concentration 270 nM)
# In short: (§1)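 Each nuclear receptor dimer, without ligand, was incubated for 1 h on custom Agilent 4×180K protein-binding microarrays. Binding was detected with antibodies against each partner (one per run), and scanned fluorescence was regression-normalized. The binding z-scores are referenced to random human genomic background probes.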
# [2] = tested on: RARg:RXRa (NR concentration 270 nM, RXRa partner concentration 90 nM)
# In short: as §1
# [3] = tested on: RARg homodimer (NR concentration 270 nM)
# In short: as §1
# [4] = tested on: RXRa DBDmut IVT, anti-RXR (DBD mutation: RXRa K156A/R161A, NR concentration 90 nM)
# In short: as §1
# [5] = tested on: RXRa homodimer (NR concentration 180 nM)
# In short: as §1
# [6] = tested on: THRa:RXRa (NR concentration 90 nM, RXRa partner concentration 90 nM)
# In short: as §1
# [7] = tested on: THRa homodimer (NR concentration 90 nM)
# In short: as §1
# [8] = tested on: VDR homodimer (NR concentration 270 nM)
# In short: as §1
Sequence,PBM binding z-score [1],PBM binding z-score [2],PBM binding z-score [3],PBM binding z-score [4],PBM binding z-score [5],PBM binding z-score [6],PBM binding z-score [7],PBM binding z-score [8]
TCATATAGGTAATTGCTAGGTGAAAGTCCGATCT,0.402,0.393,0.128,1.47,0.589,1.44,0.689,0.282
TCTGACAGGTGAAGGTAACTCAGGTACGCAGTCG,0.819,0.644,0.639,0.827,0.901,1.5,0.158,0.222
ATATGTAGGGTACATCCGGGTCATTCAGGCTATG,2.84,2.44,1.86,2.66,2.64,3.83,2.45,5.83
TCAGACAGGTGAAGGAAACTCAGGTACGCAGTCG,0.458,0.429,0.359,1.34,0.487,0.592,0.421,0.426
CCTAGCAGGCCAGGGTAACTCAAGCATTTCGCTT,-0.537,-0.456,-0.357,-0.541,-0.455,-0.054,-0.445,-0.329
CCTTATGGGTCACGAGGTTATAGCACGACGAGCG,3.34,5.59,4.86,1.46,6.1,3.3,0.63,1.1
CCTAGCAGGCCAGGCTCACTCAAGCATTTCGCTT,-0.944,-0.644,-0.705,0.0454,-0.649,-0.789,-0.705,-0.911
AGCTCTAGGTAAGACTCAGTTCAGTGAAGAACGC,0.218,-0.161,-0.269,0.149,-0.208,0.465,0.312,1.14
CCTGCTAGGTCACTGGTCAGCTAAAGCAGCTCGC,3.08,3.82,4.65,1.68,2.59,2.7,0.97,0.123
AGTTAAAGTTCATCTAGGTAACGTAAGATATGCT,3.84,5.06,5.65,4.63,4.14,3.21,0.583,5.32
CGAACTAGGTCATCCAGGACGGTGAATACATTGA,2.81,4.14,4.7,1.85,3.01,3.07,1.04,1.3
CGTCCAAGGTCATAGGAGGTCCGTGAAGACAGAT,3.8,5.84,5.85,3.86,6.02,4.51,2.24,3.33
CGTCCAAGTTCAAGGTAACGTAACAGAAAGCAGC,2.23,2.83,3.21,4.37,2.15,2.6,1.66,3.39
TCATATAGGTAATACAGGTGAAAATCGGCATCTA,0.328,0.729,0.82,1.8,1.72,0.836,0.391,0.435
TCTCGGAGGAGACGAAGGTCAGAGCTTTCCAGAG,2.74,1.88,1.77,-0.234,1.63,1.11,-0.507,-0.413
CCTACTGGGCCACGAAAGGTCAATGATTCAGTGA,4.81,4.94,4.64,0.165,4.81,3.66,0.66,0.883
AGAATGAGGTTATACGTAGATCAGGGTAGAAAGT,1.33,1.82,1.34,1.81,2.24,2.42,0.874,1.21
CGTCAAAGTGCAACTAAGGTAACGTAAAGCACGC,1.18,1.58,1.59,1.13,0.815,4.99,1.18,0.128
GCTAGCAGGCCATATGGGTCACTCAATGACGGGC,1.78,1.54,1.39,-0.402,1.43,1,-0.658,-0.276
GGAAAGAGGGCAAAGTTGATAGCATCTGTCGACG,1.93,2.84,2.38,1.85,2.81,1.08,0.0442,1.18
TAGCCGAGGTCATGGGCCAGTATACCACGCGAAC,4.19,6.64,6.26,3.46,7.64,4.25,2.71,3.91
ATATGTGGGTTAAGGGTCATTCAGGTTGGTTCGC,3.84,4.83,3.59,2.43,6.27,3.62,2.41,4.82
CTCGAAAGGTCGGTTGAGGTGAGTATTCGGATAA,2.52,2.59,2.91,1.01,2.25,4.98,1.25,0.522
CCTACTGGGCCATTCAGAGATCATTGATCATATG,-0.395,-0.116,0.345,-0.0997,-0.144,-0.209,-0.607,-0.171
CGTCAAAGTTCAACTAAGGTACCGTAAAGCACGC,4.34,5.81,6.61,4.77,5.35,4.81,0.671,4.06
TGACTGAGGTTATAAGATCAGGGAACGTTGCAAA,0.146,1.59,0.985,0.64,1.87,1.58,-0.016,0.435
CCAGACAGGTGAAAGGTAACTCTGTCTGGTACGC,0.719,1.24,0.754,0.07,2.07,1.01,-0.229,0.0648
TCTAGCATGCCAGAGGGTCACTCAAGAGGTACGG,2.71,2.48,2.22,0.0251,2.7,1.7,-0.281,0.555
